Where “and” joins values, the source holds several entries; their conditions need not be identical. Equal entries are not always repeated. Inconclusive results are not listed. Where a structure was tested more than once in an assay, its records may differ in their call. Calls of active or inactive are those of the source. The calls were made as follows: active = hit-call score of the fitted dose curve at least 0.9, where 1 is the maximum; inconclusive = response in the unintended direction; inactive = score below 0.9.

The target in experiment [1] is human Peroxisome Proliferator-activated Receptor delta (PPARd), PPARD (gene 5467) (UniProt Q03181). The experiment in a line: ATG_PPARd_TRANS: Attagene TRANS-FACTORIAL HepG2 Assay for human Peroxisome Proliferator-activated Receptor delta (PPARd) (AID 2283002). In short, it runs like this: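 Read-out is induced reporter mRNA, quantified by RT-PCR with fluorescent labelling and capillary electrophoresis after 24 h dosing. Cells are HepG2 transiently carrying multiple GAL4-UAS reporter units driven by exogenous NR-GAL4 chimeras; DMSO serves as baseline.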

Experiment [2] has as its target Retinoic acid receptor alpha (Homo sapiens) (UniProt P10276). The experiment can be described thus: ATG_RARa_TRANS: Attagene TRANS-FACTORIAL HepG2 Assay for human Retinoic Acid Receptor alpha (RARa) (AID 2283005). In short, it runs like this: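 Reporter transcripts, measured by RT-PCR with fluorescent labeling and capillary electrophoresis after 24 h dosing, reflect activity of an exogenous human RARa–GAL4 fusion in transiently transfected HepG2. Fitted for increase relative to DMSO.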

Experiment [3] addresses Nuclear receptor subfamily 1 group I member 2 (Homo sapiens) (UniProt O75469). The experiment can be described thus: ATG_PXR_TRANS: Attagene TRANS-FACTORIAL HepG2 Assay for human Pregnane X Receptor (PXR) (AID 2283008). In outline: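 HepG2 cells transiently transfected with GAL4-UAS reporter units and PXR-Gal4 chimera, exposed 24 h. Reporter mRNA quantified by RT-PCR, fluorescent labelling, HpaI digestion and capillary electrophoresis; gain of signal vs DMSO.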

Experiment [4] addresses human Retinoid X Receptor beta (RXRb), RXRB (gene 6257) (UniProt P28702). The experiment can be described thus: ATG_RXRb_TRANS: Attagene TRANS-FACTORIAL HepG2 Assay for human Retinoid X Receptor beta (RXRb) (AID 2283013). In outline:
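Transfect HepG2 with GAL4-UAS multi-reporter constructs (chimeric NR-Gal4, TRANS format); dose compound 24 h; isolate RNA, RT-PCR, FAM primer extension, HpaI digest; quantify by capillary electrophoresis; positive direction vs DMSO.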

Experiment [5] deals with human Retinoic Acid Receptor beta (RARb), RARB (gene 5915) (UniProt P10826). The experiment in a line: ATG_RARb_TRANS: Attagene TRANS-FACTORIAL HepG2 Assay for human Retinoic Acid Receptor beta (AID 2283004). In short, it runs like this: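 Fluorescent capillary-electrophoresis detection of GAL4-UAS reporter mRNA defines the endpoint, with induction over DMSO-treated wells scored as activity. Transiently transfected human hepatoma HepG2 cells expressing exogenous NR–Gal4 proteins are exposed to test chemicals for 24 h.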

For experiment [6], the target named is Peroxisome proliferator-activated receptor gamma (Homo sapiens) (UniProt P37231). The experiment in a line: ATG_PPARg_TRANS: Attagene TRANS-FACTORIAL HepG2 Assay for human Peroxisome Proliferator-activated Receptor-gamma (PPARg) (AID 2283007). In outline: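 After 24 h of chemical exposure, transfected HepG2 cells carrying PPARγ-Gal4 chimera reporter constructs are lysed for RNA. Reporter transcripts are measured by RT-PCR and capillary electrophoresis with fluorescent labelling, and gain of signal is fitted versus DMSO.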

Experiment [7] concerns the target Retinoic acid receptor RXR-alpha (Homo sapiens) (UniProt P19793). The experiment in a line: ATG_RXRa_TRANS: Attagene TRANS-FACTORIAL HepG2 Assay for human Retinoid X Receptor alpha (RXRa) (AID 2283012). In short, it runs like this:
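Transient transfection of human HepG2 with multiple GAL4-UAS reporter constructs; 24 h compound exposure; total RNA isolated, reverse-transcribed, PCR-amplified, 6-FAM labelled, HpaI-cut, resolved by capillary electrophoresis. Positive-direction fit versus DMSO.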

Experiment [8] addresses human RAR-related Orphan Receptor gamma (RORg), RORC (gene 6097) (UniProt P51449). The experiment can be described thus: ATG_RORg_TRANS: Attagene TRANS-FACTORIAL HepG2 Assay for human RAR-related Orphan Receptor gamma (RORg) (AID 2283011). In outline: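 Chimeric RORg-Gal4 transactivation in transfected HepG2; 24 h exposure; RT-PCR/capillary electrophoresis readout of reporter mRNA, DMSO baseline.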

Experiment [9] concerns the target human Thyroid Receptor alpha (THRa1), THRA (gene 7067) (UniProt P10827). The experiment can be described thus: ATG_THRa1_TRANS: Attagene TRANS-FACTORIAL HepG2 Assay for human Thyroid Receptor alpha (THRa1) (AID 2283014). In short, it runs like this: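 Measured here is mRNA from a GAL4-UAS reporter in transfected HepG2 cells carrying a Gal4-fused receptor, 24 h post-dose. DMSO served as negative control and baseline.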

The target in experiment [10] is human Retinoic Acid Receptor gamma (RARg), RARG (gene 5916) (UniProt P13631). The experiment in a line: ATG_RARg_TRANS: Attagene TRANS-FACTORIAL HepG2 Assay for human Retinoic Acid Receptor gamma (RARg) (AID 2283009). In outline:
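Transient transfection of HepG2 with multi-reporter constructs, then 24 h chemical treatment. Total RNA isolated, reverse-transcribed, PCR-amplified, fluorescently labelled and resolved by capillary electrophoresis; activity scored as mRNA induction versus DMSO.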

In experiment [11] the target is human RAR-related Orphan Receptor beta (RORb), RORB (gene 6096) (UniProt Q92753). The experiment can be described thus: ATG_RORb_TRANS: Attagene TRANS-FACTORIAL HepG2 Assay for human RAR-related Orphan Receptor beta (RORb) (AID 2283010). In outline: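 Readout is reporter-gene mRNA induction, detected as fluorescence after RT-PCR and capillary electrophoresis, fitted for gain of signal against DMSO controls. Transiently transfected HepG2 liver cells carrying GAL4-UAS reporter constructs were treated for 24 hours.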

Experiment [12] has as its target human Peroxisome Proliferator-activated Receptor alpha (PPARa), PPARA (gene 5465) (UniProt Q07869). The experiment in a line: ATG_PPARa_TRANS: Attagene TRANS-FACTORIAL HepG2 Assay for human Peroxisome Proliferator-activated Receptor alpha (PPARa) (AID 2283001). In outline:
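Read-out is fluorescence of reporter cDNA fragments resolved by capillary electrophoresis after RT-PCR. Human HepG2 liver cells carried transfected PPARa-Gal4 chimera and GAL4-UAS reporter units, treated 24 h; activity scored as increase over DMSO.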

Peroxisome proliferator-activated receptor gamma (Homo sapiens), sequence (P37231 whole entry, looked up, the tested form may be a part): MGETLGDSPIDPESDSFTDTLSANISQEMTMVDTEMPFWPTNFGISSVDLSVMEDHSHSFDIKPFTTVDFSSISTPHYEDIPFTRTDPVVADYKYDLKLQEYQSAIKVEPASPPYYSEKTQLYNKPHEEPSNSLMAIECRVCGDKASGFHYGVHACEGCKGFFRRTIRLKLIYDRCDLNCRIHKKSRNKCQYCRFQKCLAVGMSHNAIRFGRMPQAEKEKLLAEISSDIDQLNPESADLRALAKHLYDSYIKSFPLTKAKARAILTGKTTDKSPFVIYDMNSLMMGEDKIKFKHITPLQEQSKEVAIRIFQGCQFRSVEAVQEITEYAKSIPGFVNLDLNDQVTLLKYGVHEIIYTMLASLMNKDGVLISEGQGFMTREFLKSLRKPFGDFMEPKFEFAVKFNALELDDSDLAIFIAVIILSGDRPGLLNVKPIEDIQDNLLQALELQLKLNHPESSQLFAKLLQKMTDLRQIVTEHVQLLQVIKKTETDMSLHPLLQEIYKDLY
human RAR-related Orphan Receptor gamma (RORg), RORC (gene 6097), sequence (P51449 whole entry, looked up, the tested form may be a part): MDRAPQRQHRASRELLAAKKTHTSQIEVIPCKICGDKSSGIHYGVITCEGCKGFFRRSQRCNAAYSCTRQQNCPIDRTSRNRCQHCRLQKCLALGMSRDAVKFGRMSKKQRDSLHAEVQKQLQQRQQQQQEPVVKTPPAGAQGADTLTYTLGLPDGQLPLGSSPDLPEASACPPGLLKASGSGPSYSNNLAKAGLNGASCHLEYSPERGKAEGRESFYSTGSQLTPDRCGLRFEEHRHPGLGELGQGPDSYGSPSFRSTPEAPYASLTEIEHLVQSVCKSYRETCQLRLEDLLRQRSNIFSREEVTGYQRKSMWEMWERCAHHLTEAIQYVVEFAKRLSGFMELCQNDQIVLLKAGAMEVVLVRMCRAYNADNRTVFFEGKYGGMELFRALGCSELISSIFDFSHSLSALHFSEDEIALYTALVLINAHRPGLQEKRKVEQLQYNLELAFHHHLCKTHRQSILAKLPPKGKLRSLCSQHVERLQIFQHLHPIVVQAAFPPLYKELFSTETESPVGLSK
human Retinoic Acid Receptor gamma (RARg), RARG (gene 5916), sequence (P13631 whole entry, looked up): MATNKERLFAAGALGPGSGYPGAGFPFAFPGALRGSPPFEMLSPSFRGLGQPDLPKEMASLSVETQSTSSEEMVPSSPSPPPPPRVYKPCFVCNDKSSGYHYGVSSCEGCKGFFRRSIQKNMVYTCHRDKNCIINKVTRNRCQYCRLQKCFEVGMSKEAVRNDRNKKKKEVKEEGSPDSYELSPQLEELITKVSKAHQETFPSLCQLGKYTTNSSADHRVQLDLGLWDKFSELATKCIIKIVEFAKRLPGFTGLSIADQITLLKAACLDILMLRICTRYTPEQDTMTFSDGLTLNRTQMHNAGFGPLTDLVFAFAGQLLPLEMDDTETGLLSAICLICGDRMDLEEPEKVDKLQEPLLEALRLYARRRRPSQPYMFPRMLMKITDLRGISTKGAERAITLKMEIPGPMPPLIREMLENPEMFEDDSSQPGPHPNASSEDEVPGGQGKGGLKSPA
Retinoic acid receptor alpha (Homo sapiens), sequence (P10276 whole entry, looked up, the tested form may be a part): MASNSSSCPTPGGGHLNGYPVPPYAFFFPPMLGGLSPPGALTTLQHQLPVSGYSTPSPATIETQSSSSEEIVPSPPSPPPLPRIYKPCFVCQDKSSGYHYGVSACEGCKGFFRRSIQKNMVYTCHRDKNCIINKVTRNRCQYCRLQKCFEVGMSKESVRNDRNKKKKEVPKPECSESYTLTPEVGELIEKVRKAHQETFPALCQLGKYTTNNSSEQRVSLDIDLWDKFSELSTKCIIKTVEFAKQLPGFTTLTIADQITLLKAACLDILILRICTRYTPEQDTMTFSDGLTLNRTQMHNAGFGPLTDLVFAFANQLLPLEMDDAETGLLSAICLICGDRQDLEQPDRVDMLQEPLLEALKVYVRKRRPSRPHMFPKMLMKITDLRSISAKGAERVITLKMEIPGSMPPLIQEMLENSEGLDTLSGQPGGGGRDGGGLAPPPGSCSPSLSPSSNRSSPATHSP
human Thyroid Receptor alpha (THRa1), THRA (gene 7067), sequence (P10827 whole entry, looked up, the tested form may be a part): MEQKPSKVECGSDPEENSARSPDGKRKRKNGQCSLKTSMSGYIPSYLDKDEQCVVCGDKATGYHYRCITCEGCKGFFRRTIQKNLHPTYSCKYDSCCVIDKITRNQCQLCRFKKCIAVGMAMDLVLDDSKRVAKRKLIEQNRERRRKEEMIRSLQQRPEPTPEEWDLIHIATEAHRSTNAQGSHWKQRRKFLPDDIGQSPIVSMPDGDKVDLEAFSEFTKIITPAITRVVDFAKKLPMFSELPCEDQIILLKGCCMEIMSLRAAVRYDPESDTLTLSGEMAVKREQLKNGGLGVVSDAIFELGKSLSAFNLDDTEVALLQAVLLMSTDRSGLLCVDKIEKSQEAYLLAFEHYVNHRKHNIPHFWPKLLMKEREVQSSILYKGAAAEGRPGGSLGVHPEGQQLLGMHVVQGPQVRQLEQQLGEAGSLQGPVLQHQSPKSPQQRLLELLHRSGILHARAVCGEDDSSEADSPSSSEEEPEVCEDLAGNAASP
human Peroxisome Proliferator-activated Receptor alpha (PPARa), PPARA (gene 5465), sequence (Q07869 whole entry, looked up, the tested form may be a part): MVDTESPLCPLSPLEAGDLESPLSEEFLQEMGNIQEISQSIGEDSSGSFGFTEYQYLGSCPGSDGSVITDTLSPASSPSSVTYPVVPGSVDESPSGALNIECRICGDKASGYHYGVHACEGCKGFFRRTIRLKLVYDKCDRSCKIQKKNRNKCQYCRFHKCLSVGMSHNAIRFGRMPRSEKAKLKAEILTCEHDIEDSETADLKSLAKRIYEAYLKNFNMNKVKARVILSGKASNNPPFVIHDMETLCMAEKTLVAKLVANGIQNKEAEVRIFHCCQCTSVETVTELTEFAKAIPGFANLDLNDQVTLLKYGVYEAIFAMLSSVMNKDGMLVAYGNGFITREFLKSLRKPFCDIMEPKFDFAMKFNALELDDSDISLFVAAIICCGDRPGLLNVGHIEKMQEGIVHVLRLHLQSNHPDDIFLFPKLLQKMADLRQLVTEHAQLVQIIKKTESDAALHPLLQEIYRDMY
Nuclear receptor subfamily 1 group I member 2 (Homo sapiens), sequence (O75469 whole entry, looked up, the tested form may be a part): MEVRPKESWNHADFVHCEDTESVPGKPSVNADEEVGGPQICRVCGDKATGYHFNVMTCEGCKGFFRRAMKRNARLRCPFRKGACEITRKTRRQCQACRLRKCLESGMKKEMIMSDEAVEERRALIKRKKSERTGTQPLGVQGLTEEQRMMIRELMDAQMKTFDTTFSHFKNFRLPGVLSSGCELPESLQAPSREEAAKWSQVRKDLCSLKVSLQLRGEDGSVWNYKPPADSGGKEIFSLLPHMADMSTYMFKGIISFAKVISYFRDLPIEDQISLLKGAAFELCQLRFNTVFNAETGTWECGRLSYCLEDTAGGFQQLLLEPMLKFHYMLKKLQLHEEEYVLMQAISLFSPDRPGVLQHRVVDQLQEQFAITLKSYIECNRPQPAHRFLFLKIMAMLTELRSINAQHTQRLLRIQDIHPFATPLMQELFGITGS
human Retinoic Acid Receptor beta (RARb), RARB (gene 5915), sequence (P10826 whole entry, looked up, the tested form may be a part): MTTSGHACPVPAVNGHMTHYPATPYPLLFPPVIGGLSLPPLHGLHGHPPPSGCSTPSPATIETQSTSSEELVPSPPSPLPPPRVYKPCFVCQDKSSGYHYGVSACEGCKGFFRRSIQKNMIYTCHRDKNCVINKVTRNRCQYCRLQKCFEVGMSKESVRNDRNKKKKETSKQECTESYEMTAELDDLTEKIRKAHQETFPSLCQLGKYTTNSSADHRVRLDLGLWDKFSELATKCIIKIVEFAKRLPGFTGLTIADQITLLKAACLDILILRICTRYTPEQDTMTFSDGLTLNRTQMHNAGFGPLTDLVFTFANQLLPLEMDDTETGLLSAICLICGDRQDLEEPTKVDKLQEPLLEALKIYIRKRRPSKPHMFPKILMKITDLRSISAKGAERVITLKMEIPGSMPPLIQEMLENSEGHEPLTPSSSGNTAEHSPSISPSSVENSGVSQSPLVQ
human RAR-related Orphan Receptor beta (RORb), RORB (gene 6096), sequence (Q92753 whole entry, looked up, the tested form may be a part): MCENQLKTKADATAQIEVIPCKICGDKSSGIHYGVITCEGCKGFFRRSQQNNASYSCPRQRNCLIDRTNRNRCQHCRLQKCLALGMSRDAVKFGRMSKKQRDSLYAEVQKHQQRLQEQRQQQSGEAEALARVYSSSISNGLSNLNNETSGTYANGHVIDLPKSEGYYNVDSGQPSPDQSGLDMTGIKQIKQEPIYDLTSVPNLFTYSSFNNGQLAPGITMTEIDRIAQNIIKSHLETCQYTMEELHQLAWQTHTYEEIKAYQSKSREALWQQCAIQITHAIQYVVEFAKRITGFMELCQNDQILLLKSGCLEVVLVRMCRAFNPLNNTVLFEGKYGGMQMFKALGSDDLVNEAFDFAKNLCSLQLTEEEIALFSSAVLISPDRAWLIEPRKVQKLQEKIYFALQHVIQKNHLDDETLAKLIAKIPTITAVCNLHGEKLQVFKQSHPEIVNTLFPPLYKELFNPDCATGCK
human Retinoid X Receptor beta (RXRb), RXRB (gene 6257), sequence (P28702 whole entry, looked up, the tested form may be a part): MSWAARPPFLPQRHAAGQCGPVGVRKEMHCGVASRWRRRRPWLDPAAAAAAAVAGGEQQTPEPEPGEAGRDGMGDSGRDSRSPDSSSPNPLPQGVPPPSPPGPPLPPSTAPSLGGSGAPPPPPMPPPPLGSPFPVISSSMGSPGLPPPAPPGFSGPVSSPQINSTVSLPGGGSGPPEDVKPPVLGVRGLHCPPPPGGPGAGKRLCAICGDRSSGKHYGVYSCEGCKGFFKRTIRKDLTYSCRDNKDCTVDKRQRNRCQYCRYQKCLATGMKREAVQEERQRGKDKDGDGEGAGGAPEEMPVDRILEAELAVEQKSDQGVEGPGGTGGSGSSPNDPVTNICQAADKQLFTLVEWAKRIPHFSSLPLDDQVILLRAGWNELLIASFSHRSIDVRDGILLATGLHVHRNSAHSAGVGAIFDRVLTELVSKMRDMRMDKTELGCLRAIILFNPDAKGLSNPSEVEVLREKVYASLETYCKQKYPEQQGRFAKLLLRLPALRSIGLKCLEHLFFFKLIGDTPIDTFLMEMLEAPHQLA

Take `CCO[Si](C)(C)OCC`: the call in experiment [1], in experiment [2], in [3] and in experiment [4] was inactive.
Regarding `O=C(F)C(F)(F)C(F)(F)C(F)(F)C(F)F`, the outcome in [1], in [5], in experiment [6], in experiment [3], in [7] and in experiment [4] was inactive.
On to `Cc1ccccc1OCC(=O)O`, for which the outcome in experiment [1], in [5] and in [8] was inactive.
As for `CCCCCCc1ccc(N)cc1`, the molecule was called inactive in experiment [1], in [6], in [3], in experiment [7], in experiment [4] and in experiment [9].
With `CC1CCC(C(=O)O)CC1` (stereo not drawn), the outcome in experiment [1], in experiment [2], in [6], in experiment [7] and in experiment [9] was inactive.
`FC(F)(F)C1(F)C(F)(F)C(F)(F)C(F)(F)C1(F)F`: the molecule was called inactive in experiment [1], in experiment [5], in experiment [2], in experiment [6], in experiment [10] and in experiment [11]. The molecule was classed as inactive in experiment [8], in [7] and in experiment [9].
What is called AC50 is the concentration giving half of the maximal activity seen. As to `Nc1cc(Cl)c(-c2cc(Cl)c(N)cc2Cl)cc1Cl`, the outcome in experiment [1], in experiment [11], in experiment [7] and in experiment [9] was inactive. For the same molecule, the half-maximal activity concentration (AC50) was 14.5 µM (active) in experiment [6] and 4.7 µM (active) in [3].
Regarding `NS(=O)(=O)O`, the call in experiment [12], in [6], in experiment [3], in experiment [11], in experiment [8] and in [7] was inactive. Further, the result in experiment [4] and in [9] was inactive.
In the case of `NCCN`, the molecule was called inactive in experiment [1], in experiment [5], in [2], in experiment [6] and in [8].
As for `CCCCCCOC(=O)c1ccc(O)cc1`, the call in experiment [1], in experiment [10], in experiment [7] and in [9] was inactive. In addition, the AC50 was 23.2 µM (active) in experiment [6], 25.6 µM (active) in [3] and 33.4 µM (active) in experiment [4].
Regarding `O=C1C=CC(=O)N1c1cccc(N2C(=O)C=CC2=O)c1`, the molecule was classed as inactive in experiment [12], in experiment [6], in experiment [3], in experiment [10], in experiment [8] and in [7]. Also, the call in experiment [4] and in experiment [9] was inactive.
Take `c1ccc(CNc2ncnc3c2ncn3C2CCCCO2)cc1` (stereo not drawn): the call in [1], in experiment [5], in experiment [2], in experiment [10], in experiment [7] and in experiment [4] was inactive. The results for the AC50 in experiment [6] and in experiment [3] were 70.6 µM (active) and 6.85 µM (active), respectively.
As to `Cc1cncc(C)c1`, the molecule was classed as inactive in [1], in experiment [6] and in [3].
Consider `COc1ccc(C#N)cc1`, for which the outcome in [12], in experiment [6], in experiment [3], in experiment [10] and in experiment [11] was inactive.
As for `Cc1ccc2ccc3ccc(C)cc3c2c1`, the result in experiment [1], in experiment [5], in experiment [6], in experiment [11], in [8] and in [7] was inactive. The half-maximal activity concentration (AC50) in [3] was 14.4 µM (active).
As for `NC(C(F)(F)F)C(F)(F)F`, the result in experiment [12], in experiment [10] and in experiment [9] was inactive.
For the molecule `Brc1cc(Br)c(Oc2c(Br)cc(Br)c(Br)c2Br)cc1Br`, the outcome in experiment [1], in [5], in experiment [6], in experiment [8] and in experiment [7] was inactive.
As to `Brc1ccc(Oc2ccc(Br)cc2Br)cc1`, the outcome in experiment [12], in [6] and in experiment [8] was inactive.
In the case of `COC(O)c1ccccc1` (stereo not drawn), the call in [1], in experiment [5], in [2], in experiment [6], in [11] and in [8] was inactive. Further, the outcome in experiment [7] and in experiment [9] was inactive.
Turning to `CC(C)(C)C1CCCCC1O` (stereo not drawn), the molecule was called inactive in experiment [1], in experiment [5], in experiment [3], in experiment [10], in experiment [11] and in experiment [8]. Besides, the outcome in experiment [7] and in [9] was inactive.
For the molecule `CC1=CC(=O)c2ccccc2C1=O`, the molecule was called inactive in experiment [12], in experiment [2], in experiment [6], in experiment [10], in experiment [11] and in [7]. For the same molecule, the call in experiment [4] and in experiment [9] was inactive.
Turning to `O=c1cc(-c2ccccc2)oc2ccc3ccccc3c12`, the outcome in experiment [12], in [6], in [3], in [11], in [8] and in experiment [7] was inactive. The result in experiment [9] was inactive. For the same molecule, the values for the AC50 in [6] and in experiment [3] were 0.708 µM (active) and 5.62 µM (active), respectively.
Take `CCCCCC(C)OC(=O)COc1ccc(Cl)c2cccnc12` (stereo not drawn): the molecule was classed as inactive in experiment [12], in [3], in experiment [10], in experiment [7] and in experiment [4]. For the same molecule, in experiment [6], the AC50 was 34.9 µM (active).
For the molecule `C=CC(=O)OCC(CO)(COCC(COC(=O)C=C)(COC(=O)C=C)COC(=O)C=C)COC(=O)C=C`, the molecule was called inactive in [12], in experiment [6], in experiment [3], in experiment [8], in experiment [7] and in experiment [4].
As to `O=CC(F)(F)C(F)(F)C(F)(F)F`, the molecule was classed as inactive in experiment [1], in [6], in experiment [3], in experiment [11], in experiment [7] and in experiment [4]. In addition, the outcome in experiment [9] was inactive.
Take `O=S(=O)(O)c1ccccc1`: the molecule was called inactive in [12], in experiment [6], in [3], in [10], in experiment [11] and in [7]. Besides, the result in experiment [4] was inactive.
As to `C=Cc1ccc(O)c(OC)c1`, the molecule was classed as inactive in experiment [1], in [5], in [2], in experiment [10], in experiment [8] and in [7]. Also, the call in experiment [4] and in [9] was inactive. Besides, in [6], the AC50 was 8.33 µM (active).
In the case of `Cc1cc(C(C)(C)C)c(O)c(C(C)(C)C)c1`, the call in experiment [1], in experiment [6], in [3] and in experiment [9] was inactive. Besides, the AC50 in experiment [3] was 27.3 µM (active); in experiment [7], 15.6 µM (active) and 865 nM (active); in [4], 918 nM (active) and 88 nM (active).
As for `CC(C)(c1ccc(Oc2ccc(N)cc2)cc1)c1ccc(Oc2ccc(N)cc2)cc1`, the result in [1], in experiment [8], in experiment [7], in [4] and in [9] was inactive. In addition, the concentration at half-maximal activity (AC50) in experiment [6] is 1.69 µM (active); in [3] it was 2.28 µM (active).
For the molecule `O=C(F)C(F)(F)C(F)(F)C(F)(F)C(=O)F`, the outcome in experiment [12], in [2], in [3], in experiment [8] and in experiment [7] was inactive.

Source of the values: PubChem BioAssay (EPA / NIEHS).
